Most compounds without a hit are left out; they make up all but 0.9% or so of the library.
RXFP1 antagonist – blocks the human relaxin receptor RXFP1; Q9HBX9; HEK293-RXFP1, relaxin-stimulated cAMP HTRF, 30 min; hits give low values; activity change, negative = inhibition, % at 57.5 µM; actives 0.59% (n = 350,000); AID 1259400;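 active = activity change of -60% or lower, but not beyond a set lower limit; inconclusive = change between -60% and -40%, or beyond the set limit; inactive = change above -40%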; also: % is scaled to controls: 0 for no effect and ±100 for the full control effect
Target sequence (Q9HBX9 whole entry, looked up): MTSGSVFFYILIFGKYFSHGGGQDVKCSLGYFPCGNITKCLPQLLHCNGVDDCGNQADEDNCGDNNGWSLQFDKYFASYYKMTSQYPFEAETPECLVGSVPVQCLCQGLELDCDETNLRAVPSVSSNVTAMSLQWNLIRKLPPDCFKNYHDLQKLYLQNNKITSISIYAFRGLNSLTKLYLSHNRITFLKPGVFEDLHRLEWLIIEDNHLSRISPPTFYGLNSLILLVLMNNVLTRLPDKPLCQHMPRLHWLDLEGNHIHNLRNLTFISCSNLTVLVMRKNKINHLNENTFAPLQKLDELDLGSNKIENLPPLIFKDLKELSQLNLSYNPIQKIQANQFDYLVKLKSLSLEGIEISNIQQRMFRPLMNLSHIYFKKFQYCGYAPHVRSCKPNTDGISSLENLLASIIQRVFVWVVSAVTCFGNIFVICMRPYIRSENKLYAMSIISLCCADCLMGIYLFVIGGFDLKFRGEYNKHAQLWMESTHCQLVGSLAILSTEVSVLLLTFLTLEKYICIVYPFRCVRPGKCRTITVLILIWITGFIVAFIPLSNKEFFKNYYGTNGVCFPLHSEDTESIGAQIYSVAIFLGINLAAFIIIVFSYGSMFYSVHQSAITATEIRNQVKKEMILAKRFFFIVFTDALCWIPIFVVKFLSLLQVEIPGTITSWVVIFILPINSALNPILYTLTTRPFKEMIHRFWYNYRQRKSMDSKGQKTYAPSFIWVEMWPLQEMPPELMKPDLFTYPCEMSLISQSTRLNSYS
RXFP1 ag – RXFP1 (human) receptor agonism. Q9HBX9. HEK293T-RXFP1 cAMP TR-FRET, 30 min; response scale: percent of porcine relaxin response, buffer zero. Potency, µM (top dose mostly 57.5 µM), without a hit: at the highest dose activation, usual class: activators. actives 0.3% (n = 370,000); active = well fitted activation curve with a large enough effect; inconclusive = small, poorly fitted or top-dose-only effect; also: potency is read from the fitted curve at half-maximal effect; % is scaled to controls: 0 for no effect and ±100 for the full control effect; nearly all actives have a fitted effect of over 60% in size
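HEK293 cells stably expressing RXFP1, treated 30 min at 37C with compounds plus PDE4 inhibitor Ro 20174; cAMP measured by HTRF TR-FRET. Normalized to buffer and 29 nM porcine relaxin; EC50 by Hill fit.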
gsp antagonist – gsp mutant antagonism; gsp-mutant cells, cAMP HTRF, 30 min; Potency, µM (series often up to 76.9 µM), for inactives: top-dose activity change, negative = inhibition, hits mostly inhibitors; actives 0.4% (n = 340,000); calls by dose curve; cell line not stated here;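 also: intracellular cAMP measured with PDE inhibitor Ro 20-1724 present during compound exposure; potency is read from the fitted curve at half-maximal effect; % is scaled to controls: 0 for no effect and ±100 for the full control effect; nearly all actives have a fitted effect of over 65% in size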
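HTRF cAMP measurement after 30 min RT detection following 30 min, 37C compound treatment alongside […] (added as 300 uM solution) in G418-selected cells seeded at 2000/well and grown 16–24 h.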
gsp ag – gsp mutant agonism; gsp mutant cells, cAMP HTRF, 30 min; Potency, µM (highest dose often 76.9 µM), for inactives: at the highest dose activation (cAMP increase), usual class: activators; actives 0.13% (n = 340,000); active = well fitted activation curve with a large enough effect; inconclusive = small, poorly fitted or top-dose-only effect, or another doubt; inactive = no such curve, though single readings can be large or run the other way; cell line not stated here;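 also: phosphodiesterase inhibitor Ro 20-1724 added with compounds to block cAMP breakdown; potency is read from the fitted curve at half-maximal effect; nearly all actives have a fitted effect of over 60% in size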
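Cells stably selected in G418 were plated at 2000/well, grown 16-24 hr, then given compounds in DMSO with the PDE inhibitor […] (300 uM solution added) for 30 min at 37C; cAMP was read by HTRF.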
* marks the source's active call; other numbers are inactive results; ? = inconclusive; . = no result given; [ ] = remark or other dose.

SMILES	RXFP1 antagonist	RXFP1 ag	gsp antagonist	gsp ag
CCc1nn2c(=O)cc(COC(=O)c3ccco3)nc2s1	.	2%	.	.
Cc1ccc(S(=O)(=O)N(C)c2ccc(C(=O)Nc3cccc(C)n3)cc2)cc1	-35	0%	35µM*	9%[15.4 µM]
Cn1c(=O)c2sccc2n2c(CCCC(=O)NCc3ccc4c(c3)OCO4)nnc12	8	?	-1%	35µM*
Cc1cc(C)nc(SCc2cc(=O)c(OC(=O)c3ccc(Cl)c([N+](=O)[O-])c3)co2)n1	-3	5%	35µM*	-38%
COc1ccc(C2/C(=C(\O)c3ccc4c(c3)OCCO4)C(=O)C(=O)N2Cc2cccnc2)cc1OC (centres undefined)	4	19%	13%	24%
C=CC(=O)N1C/C(=C/c2ccccc2)C(=O)/C(=C\c2ccccc2)C1	-116*	.	-17%	0%
CCN(CCNC(=O)C1CCN(Cc2nc(-c3ccc(Cl)cc3)oc2C)CC1)c1ccccc1	-62*	1%	1%	1%
O=C(Cn1c(SCCOc2ccccc2Cl)nc2ccccc21)N1CCOCC1	.	-3%	.	.
CCC1SC(=NC(=O)c2ccc(Cl)c(Cl)c2)NC1=O (centres undefined)	-12	-1%	13µM*	2%
COc1ccc(N2C(=NC(=O)C3CCCCC3)SC3CS(=O)(=O)CC32)cc1OC (centres undefined)	-28	1%	4%	0%
CCC1CN(C(=O)N2CCC(C(=O)NCCCc3ccccc3)CC2)c2cc(C)ccc2O1 (centres undefined)	-69*	0%	.	.
Cc1cc(=O)oc2c3c(ccc12)OCN(Cc1ccccc1Cl)C3	.	10%	.	.
CN(Cc1cccc(F)c1)CC(O)COCc1ccccc1Cl (centres undefined)	-27	3%	11µM*	9%
O=C(NCc1cccc(Cl)c1)c1cc(COc2ccc3ncccc3c2)on1	-7	-2%	35µM*	-3%[15.4 µM]
Cc1nnc(-c2cccc(Br)c2)c2cn(-c3ccccc3Cl)nc12	-64*	3%	-10%	28%
COc1cc(/C=C2/C(=O)c3cccc([N+](=O)[O-])c3C2=O)c(Br)cc1O	-8	6%	35µM*	20%
C[C@H](CO)N1C[C@H](C)[C@H](CN(C)S(=O)(=O)c2ccc(F)cc2)Oc2ncc(Br)cc2C1=O	2	.	.	?
COc1ccc(C(=O)N=C2SC3CS(=O)(=O)CC3N2c2ccc(N(C)C)cc2)cc1OC (centres undefined)	-76*	29%	0%	?
CCC(=O)Nc1ccc(N2CCN(C(=O)c3cccs3)CC2)cc1	2	1%	-21%	3%
COc1ccc(CCNS(=O)(=O)c2cc3c4c(c2)C(C)C(=O)N4CCC3)cc1OC (centres undefined)	-92*	-1%	-5%	-11%
CCOC(=O)C(=O)CCCCCCl	3	.	.	.
CCCC(=O)NC(C)c1nc2ccccc2n1Cc1ccccc1 (centres undefined)	6	-2%	.	.
CN1CCN(C(=O)C2=C[C@@H](c3ccc(C(F)(F)F)cc3)C[C@@H](OCCCCO)O2)CC1	.	1%	-3%	.
CCC1(c2ccccc2)SC(N)=NC1=O (centres undefined)	1	.	-4%	-82%
COc1ccc2[nH]c3c(=O)n(CCCCC(=O)NCCN4CCCC4)c(=S)[nH]c3c2c1	?	5%	-8%	4%
SMILES	RXFP1 antagonist	RXFP1 ag	gsp antagonist	gsp ag
CCOC(=O)N1CCN(CC(=O)Nc2ccc([N+](=O)[O-])cc2C(=O)Nc2ccccc2F)CC1	2	-2%	28µM*	10%
CCC(=O)NC(c1ccc([N+](=O)[O-])cc1)c1c(O)ccc2ccccc12 (centres undefined)	-20	-1%	?	-67%
COc1ccc(Nc2nc(N)c(C(=O)c3ccc(OC)cc3)s2)cc1	-17	1%	10%	6%
O=C(Nc1ccc(O)cc1C(=O)O)c1ccc2c(c1)C(=O)N(Cc1ccco1)C2=O	1	1%	32µM*	-13%
Cc1[nH]n(-c2ncc(-c3ccc(Cl)cc3)s2)c(=O)c1C(c1ccc(Cl)cc1)C(C#N)C#N (centres undefined)	-88*	1%	-7%	-6%[15.4 µM]
COc1cccc(C2=Nn3c(nnc3-c3ccccc3O)SC2)c1	-8	0%	10%	?
CCOc1ccc(Nc2nc(N)c(C(=O)c3ccccc3Cl)s2)cc1	-22	25µM*	.	.
COc1ccc(NC(=O)Cc2c(F)cccc2Cl)cc1	2	0%	18%	-49%
CC1CCCN(S(=O)(=O)c2ccc3c(c2)n(C)c(=O)c(=O)n3C)C1 (centres undefined)	8	6%	50µM*	14%
N#Cc1c(C(F)(F)F)cc(-c2ccccc2Cl)[nH]c1=O	-110*	3%	28µM*	15%
CN(C)CCN1CCN(c2cccc(Cl)c2)C1=O	9	.	.	.
C=C(C)Cn1c(SCC(=O)c2ccc(OC)cc2)nc2sc3c(c2c1=O)CCCC3	-4	0%	.	.
COc1ccc(CCC(=O)NCc2ccccc2OC)cc1	12	3%	3.2µM*	?
COc1ccc(NC(=O)CCCc2nnc3n(C)c(=O)c4sccc4n23)cc1	4	16µM*	10%	?
CCS(=O)(=O)c1ncc(Cl)c(C(=O)Nc2ccc(C)cc2)n1	-78*	1%	?	5%
CN(Cc1ccccc1)C(=O)CN1CCN(C(c2ccccc2)c2ccccc2)CC1	-81*	3%	-22%	-10%[15.4 µM]
CCOc1ccccc1NC(=O)c1ccc2oc(=O)c(S(=O)(=O)c3ccc(F)cc3)cc2c1	.	1%	.	.
Cn1c2ccccc2c2cc(/C=N/NC(=O)c3ccc(O)cc3O)ccc21	-3	3%	?	20%
Cc1cc(C)c(S(=O)(=O)N2CCOC2CNC(=O)C(=O)NCc2ccccn2)c(C)c1 (centres undefined)	0	-1%	7%	-29%
COc1ccc(OC)c(CN2CCCCCC2)c1	-119*	0%	-3%	-51%
S=c1nc[nH]c2c1[nH]c1ccc(Cl)cc12	-36	3.2µM*	10%	?
CCOc1c(Cl)cc(CNc2ccc(N3CCCC3)cc2)cc1OC	-75*	0%	5%	7%[15.4 µM]
NC(=S)n1[nH]c(-c2ccc([N+](=O)[O-])cc2)c(N=Nc2ccccc2[N+](=O)[O-])c1=O	-5	0%	-10%	1%
CCOC(=O)C1C(=O)Oc2ccc3ccccc3c2C1C1CCOC1=O (centres undefined)	.	0%	50µM*	-5%
O=c1c2c(-c3ccc([N+](=O)[O-])cc3)csc2nc2n1CCC2	11	?	10%	22µM*
SMILES	RXFP1 antagonist	RXFP1 ag	gsp antagonist	gsp ag
c1ccc(CC(Nc2ccccn2)c2ccccc2)cc1 (centres undefined)	-60*	0%	-2%	-4%[15.4 µM]
CCn1c2ccccc2c2cc(/C=N/NC(=O)c3ccc(O)cc3)ccc21	-23	0%	28µM*	-21%[15.4 µM]
O=C(c1ccccc1)N1c2ncnn2C2(CCCCC2)[C@@H]2CCCC[C@@H]21	-8	-1%	.	.
COc1ccc(C(=O)Nc2ccccc2C(=O)O)cc1Cl	-12	0%	?	-10%
CCOC(=O)c1c(C)[nH]sc1=S	9	25µM*	11%	36%[15.4 µM]
COc1ccc(-c2nn(-c3ccccc3)cc2/C=C2/SC(=S)N(CCC(=O)O)C2=O)c(C)c1	-4	1%	32µM*	-4%
